Data from PubChem BioAssay (EPA / NIEHS).
Inconclusive results are not listed. Active and inactive are the calls of the source. Rule for the calls, unless noted: active = hit-call score of the fitted dose curve at least 0.9, where 1 is the maximum; inconclusive = response in the unintended direction; inactive = score below 0.9. Where a SMILES comes first, the peptide text is derived from it. [ ]: non-standard residue; d: D form. The star is where a group is joined. Sta = CC(C)C[C@H](N)[C@@H](O)CC(=O)O; Isovaleryl = CC(C)CC(=O)*

What was measured:
[1] = biological target: Cellular tumor antigen p53 (Homo sapiens) (UniProt P04637); experiment: TOX21_p53_BLA_p2_ratio: Tox21 HCT-116 p53 Agonism Beta-lactamase Assay, Ratio, Phase 2 (AID 2283592)
Chain of Cellular tumor antigen p53 (Homo sapiens) (P04637 whole entry, looked up): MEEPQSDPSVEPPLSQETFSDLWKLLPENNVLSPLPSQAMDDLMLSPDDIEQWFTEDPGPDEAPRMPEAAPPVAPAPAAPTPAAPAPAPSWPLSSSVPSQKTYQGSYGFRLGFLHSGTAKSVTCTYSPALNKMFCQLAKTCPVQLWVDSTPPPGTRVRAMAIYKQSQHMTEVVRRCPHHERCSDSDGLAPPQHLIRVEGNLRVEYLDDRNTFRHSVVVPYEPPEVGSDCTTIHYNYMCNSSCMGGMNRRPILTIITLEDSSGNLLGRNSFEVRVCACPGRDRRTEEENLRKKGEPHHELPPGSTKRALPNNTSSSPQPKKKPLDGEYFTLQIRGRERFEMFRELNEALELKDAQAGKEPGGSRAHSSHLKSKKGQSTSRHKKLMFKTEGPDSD
In short: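 An inducible beta-lactamase reporter in HCT116 cells signals p53 pathway activation. After 16 h chemical exposure at 37C, cells load CCF4-AM substrate for 2 h at room temperature; activity is the cleaved/uncleaved emission ratio relative to DMSO.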

[2] = TOX21_p53_BLA_p4_viability: Viability Assessment in the Tox21 HCT-116 p53 Agonism Beta-lactamase Assay, Phase 4 (AID 2283597);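 note: hits lower the luminescence signal meaning cytotoxicity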
In short: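 Compound exposure of HCT116 cells lasts 16 h at 37C, 5% CO2, with DMSO stocks diluted 217-fold. Cellular ATP is then quantified by CellTiter-Glo luminescence after 30 min at room temperature.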

[3] = biological target: Cellular tumor antigen p53 (Homo sapiens) (UniProt P04637); experiment: TOX21_p53_BLA_p4_ratio: Tox21 HCT-116 p53 Agonism Beta-lactamase Assay, Ratio, Phase 4 (AID 2283601)
In short: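 HCT-116 p53 beta-lactamase reporter cells (4000/well) preincubated 5 h, then compound (217-fold dilution of DMSO stock) for 16 h at 37C. CCF4-AM substrate added 2 h at room temperature; 460/530 nm emission ratio fitted upward versus DMSO.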

[4] = biological target: Cellular tumor antigen p53 (Homo sapiens) (UniProt P04637); experiment: TOX21_p53_BLA_p5_ratio: Tox21 HCT-116 p53 Agonism Beta-lactamase Assay, Ratio, Phase 5 (AID 2283599)
In short: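 HCT-116 p53-bla cells (4000/well) plated 5 h, dosed with compound (217-fold DMSO dilution) for 16 h at 37 C; CCF4-AM substrate 2 h at room temperature. Activity is the 460/530 nm emission ratio (405 nm excitation), fitted in gain-of-signal direction versus DMSO.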

[5] = TOX21_p53_BLA_p5_viability: Viability Assessment in the Tox21 HCT-116 p53 Agonism Beta-lactamase Assay, Phase 5 (AID 2283600)
In short: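 Counter-readout for cytotoxicity: ATP-dependent luminescence from CellTiter-Glo, read in the beta-lactamase wells after 30 min at RT, following a 16 h compound exposure at 37C.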

[6] = CCTE_Harrill_HTTr_Viability_MCF7: CCTE's 6-hour Cell Viability Assessment for the High-Throughput Transcriptomics (HTTr) Platform, in MCF-7 cells cultured in DMEM + 10% fetal bovine serum, Harrill Lab (AID 2284010; active = hit-call score of the fitted dose curve at least 0.9, where 1 is the maximum; inactive = score below 0.9)
In short: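 Viability measured through PI dye exclusion by high-content imaging at 6 h post-dosing.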

[7] = CCTE_Harrill_HTTr_CellCount_MCF7: CCTE's Cell Proliferation Assessment for the High-Throughput Transcriptomics (HTTr) Platform, Harrill Lab (AID 2284012);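 note: count of Hoechst-stained nuclei per well by high-content imaging in MCF-7 cells; cells exposed to compound for six hours; intended direction is loss of nuclei count meaning fewer cells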
In short: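 Nuclei counting (Hoechst, high content imaging) in MCF-7 after a 6 h treatment at eight concentrations. Activity fitted bidirectionally, DMSO as negative control.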

Measured: outcome

NC(Cc1ccccc1)C(=O)O (stereo not drawn)
inactive: [1] | [2] | [3]

C=C(C)C(=O)OC1CC(C)CC(C)(C)C1 (stereo not drawn)
inactive: [1] | [4]

CC/C=C(\C(=O)N[C@@H]1C(=O)N2C(C(=O)OCOC(=O)C(C)(C)C)=C(COC(N)=O)CS[C@H]12)c1csc(N)n1
inactive: [1] | [2] | [5] | [3]

CC(=O)Nc1ncc([N+](=O)[O-])s1
inactive: [1] | [4]

c1ccc(SCCSc2ccccc2)cc1
inactive: [1] | [4] | [5] | [3]

CC1(C)O[C@@H]2C[C@H]3[C@@H]4CCC5=CC(=O)C=C[C@]5(C)[C@H]4[C@@H](O)C[C@]3(C)[C@]2(C(=O)CO)O1
inactive: [1] | [4] | [5]

O=C(O)CP(=O)(O)O
inactive: [1] | [2] | [5] | [3]

O=C(Oc1ccccc1C(=O)O)c1ccccc1O
inactive: [1] | [2] | [3]

CN(CC(=O)N1CCOCC1)Cc1c(Cl)cccc1NC(=O)c1ccccc1
inactive: [1] | [2] | [5] | [3]

CCCC(=O)C(=O)O
inactive: [1] | [4] | [5] | [3]

CCOC(=O)[C@H](CCc1ccccc1)N[C@@H](C)C(=O)N1CC2(C[C@H]1C(=O)O)SCCS2
inactive: [1] | [2] | [3]

CCCCCCCCCCCCOCCCN
inactive: [1] | [2] | [3]

CN(C)Cc1ccccc1
inactive: [1] | [4] | [5] | [3]

CC1(C)O[C@@H]2C[C@H]3[C@@H]4CCC5=CC(=O)CC[C@]5(C)[C@@]4(F)[C@@H](O)C[C@]3(C)[C@]2(C(=O)CCl)O1
inactive: [1] | [2] | [5] | [3]

NC(=O)c1cn(Cc2c(F)cccc2F)nn1
inactive: [1] | [2] | [5] | [3]

COc1ccc2cc([C@H](C)CO)ccc2c1
inactive: [1] | [4] | [5]

CC(C)(C)NCCO
inactive: [1] | [2] | [5] | [3]

C=CC(=O)OCCOCC(CC)(COCCOC(=O)C=C)COCCOC(=O)C=C
inactive: [1] | [4] | [5] | [3]

O=C1CC[C@H](C(=O)N2CCCCC2)N1
inactive: [1] | [2] | [5] | [3]

C1COCCO1
inactive: [1] | [4] | [5]

CC1=C(C(=O)O)N2C(=O)[C@@H](NC(=O)[C@H](N)c3ccccc3)[C@H]2SC1
inactive: [1] | [4] | [5]

CC(=O)OCC(=O)[C@@]1(O)CC[C@H]2[C@@H]3CCC4=CC(=O)CC[C@]4(C)C3=CC[C@@]21C
inactive: [1] | [4] | [5]

CC(=O)OCC(=O)[C@@]1(O)[C@H](C)C[C@H]2[C@@H]3C[C@H](F)C4=CC(=O)C=C[C@]4(C)[C@H]3[C@@H](O)C[C@@]21C
inactive: [1] | [2] | [3]

COCc1ccc(COC)cc1
inactive: [1] | [2] | [3]

C=C(C)C(=O)OCCCCCCOC(=O)C(=C)C
inactive: [1] | [4] | [5]

CCCCCCCCCCCCCCCCOP(=O)([O-])OCC[N+](C)(C)C
inactive: [1] | [4]

CO[C@H]1/C=C/O[C@@]2(C)Oc3c(C)c(O)c4c(O)c(c5c(nc6cc(C)ccn65)c4c3C2=O)NC(=O)/C(C)=C\C=C\[C@H](C)[C@H](O)[C@@H](C)[C@@H](O)[C@@H](C)[C@H](OC(C)=O)[C@@H]1C
inactive: [1] | [2] | [3]

O=C(O)CCS
inactive: [1] | [2] | [5] | [3]

CC(COc1ccccc1)NN (stereo not drawn)
inactive: [1] | [2] | [3]

O=C(C(=O)c1ccc(Br)cc1)c1ccc(Br)cc1
inactive: [1] | [4]

NC(=O)N1c2ccccc2CC(=O)c2ccccc21
not listed: [2] | [5]
inactive: all other assays above

O=C1NCCN1CCO
inactive: [1] | [4] | [5] | [3]

C[C@@H](O)[C@H]1C(=O)N2C(C(=O)O)=C([C@H]3CCCO3)S[C@H]12
inactive: [1] | [5] | [3]

NC[C@H]1O[C@H](O[C@H]2[C@H](O[C@@H]3O[C@H](CO)[C@@H](O)[C@H]3O)C(O)[C@H](N)C[C@@H]2N)[C@H](N)[C@@H](O)[C@@H]1O (stereo partly drawn)
inactive: [1] | [4] | [3]

CC(C)C(=O)c1c(C(C)C)nn2ccccc12
inactive: [1] | [4] | [3]

CC(C)CC(=O)N[C@H](C(=O)N[C@H](C(=O)N[C@@H](CC(C)C)[C@@H](O)CC(=O)N[C@@H](C)C(=O)N[C@@H](CC(C)C)[C@@H](O)CC(=O)O)C(C)C)C(C)C (Isovaleryl-VV[Sta]A[Sta]-OH)
inactive: [1] | [5]
